The source of these data is PubChem BioAssay (EPA / NIEHS).

The structures appear in SMILES notation. Activity calls are given as the source filed them. How the source made its calls: active means hit-call score of the fitted dose curve at least 0.9, where 1 is the maximum; inactive means score below 0.9.

Read-out in one test: Monokine induced gamma interferon (MIG), CXCL9 (gene 4283)
The test can be described thus: BSK_CASM3C_MIG: BioMAP Diversity Plus: CASM3C Assay for Monokine induced gamma interferon (MIG) Biomarker Activity (AID 2283048).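 Further: MIG protein level measured by ELISA.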 Conditions: primary human coronary artery smooth muscle cells; actives raise or lower the signal.
For the compound `CC(C)(C)OOC(=O)c1ccccc1`, the outcome was inactive.

As a reminder, the AC50 is the concentration giving half of the maximal activity seen. On to `ClC1=C(Cl)C2(Cl)C3C(Cl)C=CC3C1(Cl)C2(Cl)Cl` (stereo unspecified), for which the AC50 is 31.2 µM (active).

For `CCC12COCN1COC2`, the outcome was inactive.

For the compound `CCNS(=O)(=O)C(F)(F)C(F)(F)C(F)(F)C(F)(F)C(F)(F)C(F)(F)C(F)(F)C(F)(F)F`, the result was inactive.

For `CN(C)c1ccccc1`, the outcome was inactive.

Turning to `ClCCOCCCl`, the outcome was inactive.

`CCOc1cccc(C2(N3CCN(c4ccccc4)CC3)CCC(C)CC2)c1` (stereo unspecified): the outcome was inactive.

Regarding `CC(C)(C)C(O)(CCc1ccc(Cl)cc1)Cn1cncn1` (stereo unspecified), the result was inactive.

Regarding `OCCCl`, the outcome was inactive.

With `CC(C)N(Cc1ccccc1)C(=O)C(C)(C)C`, the outcome was inactive.

In the case of `C[N+](C)(C)CC1CO1` (stereo unspecified), the result was inactive.

For `O=[N+]([O-])c1ccc(Oc2ccc(Cl)cc2Cl)cc1`, the outcome was inactive.

On to `C1=Cc2cccc3cccc1c23`, for which the outcome was inactive.

For the compound `Nc1ccc(Cc2ccc(N)cc2)cc1`, the outcome was inactive.

Take `c1ccc(C2CO2)cc1` (stereo unspecified): the result was inactive.

Take `Cc1ccc([N+](=O)[O-])cc1`: the result was inactive.

As to `CNC(=O)Oc1cccc2c1OC(C)(C)C2`, the result was inactive.

Regarding `Cc1cccc(N)c1N`, the result was inactive.

As to `CN(C)C(=O)Nc1ccc(Cl)cc1`, the result was inactive.

On to `[O-][Cl+]O`, for which the result was inactive.

With `O=C(N[C@H](c1ccccc1)[C@@H]1CN2CCC1CC2)c1c(Cl)ccc(C(F)(F)F)c1Cl`, the outcome was inactive.

Turning to `Clc1ccccc1Cl`, the result was inactive.

In the case of `OCCCBr`, the outcome was inactive.

Consider `CN(C)c1ccc(C(=O)c2ccc(N(C)C)cc2)cc1`, for which the outcome was inactive.

As for `CCCCC(CC)COC(=O)c1ccc(C(=O)OCC(CC)CCCC)c(C(=O)OCC(CC)CCCC)c1` (stereo unspecified), the result was inactive.

Take `COC(=O)Nc1nc2ccccc2[nH]1`: the outcome was inactive.

With `Cc1cc(N=Nc2ccccc2C)ccc1N`, the outcome was inactive.

Read-out in a further test: serum amyloid A (SAA), SAA1 (gene 6288)
The test can be described thus: BSK_CASM3C_SAA: BioMAP Diversity Plus: CASM3C Assay for serum amyloid A (SAA) Biomarker Activity (AID 2283049).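 Further: SAA protein level quantified by ELISA.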 The following applies: primary human coronary artery smooth muscle cells; actives raise or lower the signal.
As to `CC(C)(C)OOC(=O)c1ccccc1`, the outcome was inactive.

`ClC1=C(Cl)C2(Cl)C3C(Cl)C=CC3C1(Cl)C2(Cl)Cl` (stereo unspecified): the concentration at half-maximal activity (AC50) is 30.2 µM (active).

With `CCC12COCN1COC2`, the result was inactive.

For `CCNS(=O)(=O)C(F)(F)C(F)(F)C(F)(F)C(F)(F)C(F)(F)C(F)(F)C(F)(F)C(F)(F)F`, the outcome was inactive.

As to `CN(C)c1ccccc1`, the result was inactive.

Regarding `ClCCOCCCl`, the result was inactive.

As for `CCOc1cccc(C2(N3CCN(c4ccccc4)CC3)CCC(C)CC2)c1` (stereo unspecified), the result was inactive.

`CC(C)(C)C(O)(CCc1ccc(Cl)cc1)Cn1cncn1` (stereo unspecified): the result was inactive.

For the compound `OCCCl`, the outcome was inactive.

For `CC(C)N(Cc1ccccc1)C(=O)C(C)(C)C`, the outcome was inactive.

Regarding `C[N+](C)(C)CC1CO1` (stereo unspecified), the outcome was inactive.

For the compound `O=[N+]([O-])c1ccc(Oc2ccc(Cl)cc2Cl)cc1`, the outcome was inactive.

`C1=Cc2cccc3cccc1c23`: the result was inactive.

Turning to `Nc1ccc(Cc2ccc(N)cc2)cc1`, the result was inactive.

As to `c1ccc(C2CO2)cc1` (stereo unspecified), the result was inactive.

With `Cc1ccc([N+](=O)[O-])cc1`, the outcome was inactive.

`CNC(=O)Oc1cccc2c1OC(C)(C)C2`: the result was inactive.

Consider `Cc1cccc(N)c1N`, for which the result was inactive.

In the case of `CN(C)C(=O)Nc1ccc(Cl)cc1`, the outcome was inactive.

Turning to `[O-][Cl+]O`, the outcome was inactive.

As to `O=C(N[C@H](c1ccccc1)[C@@H]1CN2CCC1CC2)c1c(Cl)ccc(C(F)(F)F)c1Cl`, the outcome was inactive.

Take `Clc1ccccc1Cl`: the outcome was inactive.

Turning to `OCCCBr`, the result was inactive.

On to `CN(C)c1ccc(C(=O)c2ccc(N(C)C)cc2)cc1`, for which the outcome was inactive.

In the case of `CCCCC(CC)COC(=O)c1ccc(C(=O)OCC(CC)CCCC)c(C(=O)OCC(CC)CCCC)c1` (stereo unspecified), the result was inactive.

In the case of `COC(=O)Nc1nc2ccccc2[nH]1`, the outcome was inactive.

For the compound `Cc1cc(N=Nc2ccccc2C)ccc1N`, the outcome was inactive.

Read-out in a further test: not listed separately
Kind of test: BSK_CASM3C_SRB: Viability Assessment in the BioMAP Diversity Plus: CASM3C Assay (AID 2283050).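 Further: total protein by SRB staining as cytotoxicity measure in parallel cultures; cells exposed to compound for 24 h.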 The following applies: primary human coronary artery smooth muscle cells.
With `CC(C)(C)OOC(=O)c1ccccc1`, the result was inactive.

For the compound `ClC1=C(Cl)C2(Cl)C3C(Cl)C=CC3C1(Cl)C2(Cl)Cl` (stereo unspecified), the concentration at half-maximal activity (AC50) was 32 µM (active).

In the case of `CCC12COCN1COC2`, the result was inactive.

With `CCNS(=O)(=O)C(F)(F)C(F)(F)C(F)(F)C(F)(F)C(F)(F)C(F)(F)C(F)(F)C(F)(F)F`, the outcome was inactive.

`CN(C)c1ccccc1`: the result was inactive.

As to `ClCCOCCCl`, the outcome was inactive.

For `CCOc1cccc(C2(N3CCN(c4ccccc4)CC3)CCC(C)CC2)c1` (stereo unspecified), the result was inactive.

For `CC(C)(C)C(O)(CCc1ccc(Cl)cc1)Cn1cncn1` (stereo unspecified), the outcome was inactive.

Take `OCCCl`: the outcome was inactive.

As for `CC(C)N(Cc1ccccc1)C(=O)C(C)(C)C`, the result was inactive.

Consider `C[N+](C)(C)CC1CO1` (stereo unspecified), for which the outcome was inactive.

`O=[N+]([O-])c1ccc(Oc2ccc(Cl)cc2Cl)cc1`: the outcome was inactive.

As for `C1=Cc2cccc3cccc1c23`, the result was inactive.

With `Nc1ccc(Cc2ccc(N)cc2)cc1`, the outcome was inactive.

With `c1ccc(C2CO2)cc1` (stereo unspecified), the outcome was inactive.

Regarding `Cc1ccc([N+](=O)[O-])cc1`, the outcome was inactive.

Take `CNC(=O)Oc1cccc2c1OC(C)(C)C2`: the result was inactive.

As for `Cc1cccc(N)c1N`, the outcome was inactive.

Turning to `CN(C)C(=O)Nc1ccc(Cl)cc1`, the outcome was inactive.

With `[O-][Cl+]O`, the outcome was inactive.

In the case of `O=C(N[C@H](c1ccccc1)[C@@H]1CN2CCC1CC2)c1c(Cl)ccc(C(F)(F)F)c1Cl`, the outcome was inactive.

On to `Clc1ccccc1Cl`, for which the result was inactive.

Turning to `OCCCBr`, the result was inactive.

On to `CN(C)c1ccc(C(=O)c2ccc(N(C)C)cc2)cc1`, for which the outcome was inactive.

With `CCCCC(CC)COC(=O)c1ccc(C(=O)OCC(CC)CCCC)c(C(=O)OCC(CC)CCCC)c1` (stereo unspecified), the outcome was inactive.

For the compound `COC(=O)Nc1nc2ccccc2[nH]1`, the outcome was inactive.

Consider `Cc1cc(N=Nc2ccccc2C)ccc1N`, for which the outcome was inactive.
